# Shown are actives, neighbours in structure and some others; about 4.6% of the full set was active somewhere.
# tim10-1 inh = tim10-1 yeast growth inhibition; S. cerevisiae tim10-1 ts strain growth, BacTiter-Glo, 24 h; inhibition, % at 20 µM; 330,000 compounds, 2.2% hits; AID 463190;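 active means inhibition of at least 40%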;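 further: mutant grown at 25 °C; 0% = DMSO wells with yeast and 100% = wells holding no yeast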
# tim23-1 inh = inhibits growth of tim23-1 mutant yeast; S. cerevisiae tim23-1 growth, BacTiter-Glo luminescence, 24 h; inhibition, % at 20 µM; 330,000 compounds, 1.3% hits;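 active means growth inhibition of the mutant yeast at or above 50%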;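 further: temperature-sensitive mutant grown at 25 °C; plate controls were DMSO-treated mutant yeast for no effect and medium wells lacking yeast for full effect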
# TIM10 inh = TIM10 yeast growth inhibition. S. cerevisiae TIM10 strain growth, BacTiter-Glo luminescence, 24 h. inhibition, % at 10 µM. 330,000 compounds, 1.4% hits. AID 463195;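 active means inhibition of 40% or more at the single tested concentration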;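 further: wild-type TIM10 isogenic control strain grown at permissive 25 °C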
# V-ATPase pHluor = yeast V-ATPase proton transport regulation by pHLuorin | AID 504577 | response, % at 10 µM | 350,000 compounds, 0.37% hits | S. cerevisiae, pHLuorin cytosolic pH fluorescence; in the data active means response mostly above about 7.3%, no sharp cut-off; inactive means mostly below about 5.4%; further: actives read high
# SKKanGAS inh = blocks kanamycin growth of S. pyogenes SKKanGAS strain; AID 1662; inhibition, % at 7.5 µM; 300,000 compounds, 1.3% hits; BacTiter-Glo, 6 h;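 active means mean replicate score, as percent of positive control median, at least 50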;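 further: strain carries kanamycin resistance gene driven by streptokinase promoter and grows in 40 µg/ml kanamycin; loss of luminescence reflects streptokinase promoter inhibition or plain growth inhibition; 0% = median of DMSO wells and 100% = positive control at its reference dose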
# PfHsp90 yeast 2 = inhibits growth of yeast expressing Plasmodium falciparum Hsp90. S. cerevisiae expressing PfHsp90, BacTiter-Glo ATP, 48 h; yeast lacking PDR1 and PDR3 efflux regulators. 310,000 compounds, 0.32% hits. inhibition, % at 9.4 µM;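 active means every replicate shows inhibition above about 80%, whatever the replicate mean, limit read from the data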;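 further: 0% = DMSO neutral controls and 100% = 20 µM radicicol positive controls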
# tim23-1 confirm = confirmation of tim23-1 mutant yeast growth inhibitors. shares compounds with tim23-1 inh. S. cerevisiae tim23-1 growth, BacTiter-Glo luminescence, 24 h. inhibition, % at 20 µM. AID 463218. 4,400 compounds, 83% hits;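 active means inhibition above about 39% in either of two replicate wells at 20 µM, limit read from the data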;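 further: temperature-sensitive tim23-1 mutant grown at 25 °C; 0% = DMSO wells with yeast and 100% = medium wells without yeast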
# * = called active by the depositor; x = no result given; + = active, no number.
SMILES,tim10-1 inh,tim23-1 inh,TIM10 inh,V-ATPase pHluor,SKKanGAS inh,PfHsp90 yeast 2,tim23-1 confirm
CN1c2ccccc2C(=O)C(=C2SCCCS2)S1(=O)=O,25,53*,38,7,-6,0,54*
O=c1c2cc(Br)ccc2nc(-c2ccccc2)n1O,23,60*,10,3,33,14,50*
O=C(CCc1ccccc1)N/N=C/c1cc(Br)ccc1O,25,19,35,-4,-11,-9,x
COc1ccc(N(C(=O)CNC(=O)c2ccco2)C(C(=O)NCC2CCCO2)c2ccccc2)cc1 (stereo not drawn),-28,4,9,-1,12,5,x
Oc1ccc(-c2csc(Nc3ccccn3)n2)c(O)c1,26,72*,10,-2,1,-26,54*
O=c1oc(-c2ccccc2F)nc2c1cnn2-c1ccccc1,33,56*,39,0,-10,-12,54*
COc1ccc(C(=O)NC2CC2)cc1OC1CCN(Cc2ccc(NC(C)=O)cc2)CC1,-3,1,-6,6,14,-30,x
CCOc1ccccc1/C=C(\C#N)C(=O)NC1CC1,28,55*,39,3,-2,x,52*
CC1(C)NC(=O)N(CC(=O)OCC(=O)Nc2cc(S(=O)(=O)N3CCCCCC3)ccc2Cl)C1=O,12,7,-5,2,4,24,x
C1=C(c2ccccc2)Nc2ncnn2C1c1ccccc1 (stereo not drawn),10,16,13,1,4,21,x
Cc1coc2cc3oc(=O)c4c(c3cc12)CCC4,9,3,-24,x,3,x,x
CCN(CC)C(=O)C1CCCN(C(=O)c2cc(COc3cccc(OC)c3)on2)C1 (stereo not drawn),25,13,17,-2,-7,-2,x
CCCCN(C)C(=O)c1nc2ccccn2c1CN1CCC[C@H]1CO,1,-6,-4,0,-9,2,x
O=C(Nc1ccccn1)c1ccc(Cl)c(S(=O)(=O)N2CCc3ccccc32)c1,22,39,1,0,x,14,x
CCOC(=O)C1=CN(Cc2cccc(F)c2)S(=O)(=O)NC1c1ccc(Br)cc1F (stereo not drawn),29,56*,19,1,x,-44,46*
O=C(N/N=C/c1cccc(Oc2ccccc2)c1)c1ccccc1F,33,50*,1,-3,-3,x,46*
Cc1ccccc1OCc1ccc(C(=O)N2CC(C)OC(C)C2)o1 (stereo not drawn),34,14,8,-2,1,-13,x
Cc1cccc(NC(=O)/C(C#N)=C/c2ccc(Cl)cc2)n1,30,60*,32,-3,2,-2,68*
C=CCn1c(SCc2cc(=O)n3ccsc3n2)nc2ccccc2c1=O,11,51*,5,-3,5,-63,56*
Cc1cc(N2CCOCC2)nc2ccc(Cl)cc12,20,25,6,1,-3,5,x
O=C(CCN1C(=O)/C(=C/c2cccs2)SC1=S)Nc1ccccc1O,-9,-6,-13,-2,10,5,x
Cc1[nH]c(C)c(S(=O)(=O)N2CCN(c3ccccc3F)CC2)c1C(=O)N1CCCCC1,1,-7,3,-2,-1,16,x
COc1ccccc1OCCNC(=O)CCC(=O)N1CCOCC1,-11,4,-8,-2,x,2,x
O=c1c2ccccc2nc(-c2cccc(Cl)c2)n1O,15,59*,36,3,-8,-118,59*
CN1c2ccsc2/C(=N/Nc2ccc(F)cc2)CS1(=O)=O,36,53*,30,1,x,-57,-29
SMILES,tim10-1 inh,tim23-1 inh,TIM10 inh,V-ATPase pHluor,SKKanGAS inh,PfHsp90 yeast 2,tim23-1 confirm
Cc1c(NC(=O)C(C)OC(=O)COc2ccc(C#N)cc2)c(=O)n(-c2ccccc2)n1C (stereo not drawn),2,16,1,-1,-10,23,x
O=S1(=O)N[C@@H](Cc2ccccc2)COc2cc(Br)ccc21,26,70*,3,0,x,11,42*
CCC(C)n1c(SCC(=O)NC2CCS(=O)(=O)C2)nc2ccccc2c1=O (stereo not drawn),7,17,6,3,-1,6,x
N=c1c2ccccc2nc2n1CCCCC2,x,x,x,4,x,x,x
Cc1ccc(C(=O)OCC(=O)c2ccc(S(=O)(=O)N3CCCCC3)cc2)o1,16,17,4,-1,-15,-27,x
Cc1ccc(S(=O)(=O)N2CCCC2CNC(=O)c2ccc(F)c(F)c2)cc1 (stereo not drawn),7,14,-22,1,1,11,x
Cc1cccc(-c2cc3nc4c(c(N5CCOCC5)n3n2)CCCC4)c1,11,58*,14,1,32,20,47*
COC(=O)c1cccc(-c2ccc(C(c3c(C)[nH][nH]c3=O)c3c(C)[nH][nH]c3=O)o2)c1,33,51*,5,-1,-2,-4,49*
C=CCOc1ccc(/C=C2\SC(=S)N(NS(=O)(=O)c3ccccc3)C2=O)cc1,19,60*,26,-1,36,-18,56*
COc1cccc(/C=C/C(=O)c2ccc3c(c2)OCO3)c1OC,26,53*,33,5,x,2,54*
Cc1ccc(NC(=O)CSc2nnc(NC(=O)C(C)C)s2)c(C)c1,-1,5,7,-2,-2,-6,x
NC(=O)c1ccc(NC(=O)CNC(c2ccccc2)c2ccccc2)cc1,8,5,2,-6,7,9,x
Cc1[nH]c2ccccc2c1C(=O)/C=C/c1ccccc1,27,64*,14,0,-3,30,56*
O=C(N/N=C/c1cccc(F)c1)c1csc2c1CCCC2,30,63*,25,0,1,1,62*
COc1ccc2c(c1)[C@H]1[C@H](CO2)[C@H](c2ccccc2)[C@]2(C)C(=O)Nc3ccc(C)cc3C(=O)N12,21,51*,12,-5,x,+,43*
COc1ccc(NS(=O)(=O)c2ccc(N3CCCC3)c(NC(=S)Nc3cccc(S(=O)(=O)N(C)C)c3)c2)cc1,23,52*,27,x,3,x,78*
CCC1CN(C(=O)N2CCC(C(=O)Nc3ccccc3F)CC2)c2ccccc2O1 (stereo not drawn),12,11,1,-1,22,9,x
O=C(/C=N/O)Nc1ccc2sc3ccccc3c2c1,-8,22,15,0,-24,-37,x
O=C(CCS(=O)(=O)c1cccc2nonc12)NCc1ccc(Cl)cc1,-6,-10,-12,-1,3,-5,x
CCOC(=O)c1cccc(OC(=O)CCNC(=O)c2ccc(Cl)cc2)c1,-12,57*,21,1,x,3,51*
Cc1[nH]c2c(Br)cccc2c1[C@H]1[C@@H](CC#N)C1(C)C,34,51*,33,1,14,-14,46*
